This is part of a sample that, as a whole, favours compounds with a hit. Of some 79,000 tested, about 15% had one in any assay. Values without a mark were called inactive. Calls of active or inactive are those of the source. Cut-off read from the data, not from the text of the source: active = growth inhibition above about 70%; inactive = the rest. Where a SMILES comes first, the peptide text is derived from it.
Key:
[1] = NCI Yeast Anticancer Drug Screen. Data for the rad50 strain (AID 155);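 note: 0% = growth of vehicle-only cultures of the same strain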; conditions: S. cerevisiae rad50 strain growth inhibition; at 50.0 µM; hits give high values
How it was run: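 Cells are treated with compound, grown, and their growth is then scored against vehicle-only cultures of the same repair-deficient yeast strain.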

[2] = NCI Yeast Anticancer Drug Screen. Data for the mec2-1 strain (AID 157); conditions: S. cerevisiae mec2-1 strain, at 50.0 µM, hits give high values
How it was run: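 Test agents were screened against the mec2-1 yeast strain, with defined DNA repair or cell cycle alteration. Growth was scored as inhibition against vehicle-only controls.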

[3] = NCI Yeast Anticancer Drug Screen. Data for the sgs1 mgt1 strain (AID 161);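 note: 0% = growth of cultures given vehicle only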; conditions: S. cerevisiae sgs1 mgt1 strain, at 50.0 µM, hits give high values
How it was run: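 Genetically altered yeast, compound exposure, growth inhibition relative to vehicle.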

[4] = NCI Yeast Anticancer Drug Screen. Data for the cln2 rad14 strain (AID 165);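 note: 0% = growth equal to vehicle treated cultures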; conditions: S. cerevisiae cln2 rad14 strain, at 50.0 µM, hits give high values
How it was run: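 Growth of compound-exposed yeast (cln2 rad14 genotype) measured and expressed as inhibition relative to vehicle.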

[5] = NCI Yeast Anticancer Drug Screen. Data for the bub3 strain (AID 167); conditions: S. cerevisiae bub3 mutant strain, at 50.0 µM, hits give high values
How it was run: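 Part of a panel of yeast mutants defective in DNA damage repair or cell cycle regulation. Each strain is grown with compound, and inhibition is calculated relative to solvent-treated cultures.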

[6] = NCI Yeast Anticancer Drug Screen. Data for the mlh1 rad18 strain (AID 175); conditions: S. cerevisiae mlh1 rad18 strain growth inhibition; at 50.0 µM; hits give high values
How it was run: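 In this whole-cell yeast screen, a strain with altered DNA damage repair is challenged with compound, and its growth is measured against matched vehicle-treated controls.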

Structure (SMILES) | growth inhibition [1] | growth inhibition [2] | growth inhibition [3] | growth inhibition [4] | growth inhibition [5] | growth inhibition [6]
COC(=O)CCC(NC(=S)N/N=C(\C)c1cccs1)C(=O)OC (centres undefined) | 14.1% | -10.3% | 17.3% | 0.45% | 7.4% | -0.25%
CCC1(CCC#N)CCC(N)=CC1=O (centres undefined) | 21.9% | 17.3% | 7.9% | -50% | -6.2% | -0.75%
CN(C)/C=N/c1cc(=O)n(C)c(=O)n1C | 48.2% | 13.4% | 1.85% | 2.9% | -18.1% | -16.4%
C=CCOC(=O)CCCCC(=O)OCC=C | 3.1% | 4.15% | 3.65% | 6.1% | 19.9% | 0.1%
COc1ccc(C2=NN(C(C)=O)C(c3cc(OC)c(OC)cc3N)S2)cc1OC (centres undefined) (tested in a mixture with another compound) | 16.2% | 17.1% | 32.1% | 19.6% | 12.9% | 30.1%
CCOC(=O)C1(Cc2ccccc2)Cc2ccccc2C1=O (centres undefined) | 7.75% | 29.9% | 79% (active) | 62.1% | 73.7% (active) | 63.5%
O=C1C(O)=C(Cl)C(=O)C(O)=C1Cl.[Zn+2] | -40.5% | -25.8% | -10.2% | -9.1% | -16.9% | -26.8%
O=C(Nc1ccc(C(=O)O)cc1)Nc1nccs1 | 16.9% | 6.5% | 18% | -16.7% | 7.2% | 43.7%
CC(Cl)CN1c2ccccc2Sc2ccc(Cl)cc21 (centres undefined) | 33% | -5.4% | 2.35% | 23% | 5.35% | 16.8%
COC(=O)c1nc(N)nc(C(=O)OC)c1C(=O)c1ccc([N+](=O)[O-])cc1 | -20.9% | -23.6% | -37% | -22% | -44.8% | -41%
N#CCCN(C1=NN(C(=O)CC(=O)Nc2cccc(Cl)c2)C(c2ccccc2)C1)c1ccccc1Cl (centres undefined) | 8.2% | -28.8% | -16.1% | 11.5% | -14.9% | -30.9%
Cc1cc(NC(C)C)c(C)cc1NC(C)C | 49% | 31.9% | 47.1% | 21.8% | 33.5% | 43.8%
O=[N+]([O-])c1ccc(SN2CCCCC2CC2CCCCC2)c([N+](=O)[O-])c1 (centres undefined) | 19.9% | -4.6% | -18.9% | -2.25% | 1.3% | 3.1%
COc1cc2c(cc1OC)C(c1c(Cl)cccc1Cl)=NCC2 | 13.1% | 10% | 41.4% | 4.25% | 42.6% | 12.7%
COc1cc(CCC(C)=O)ccc1OC(=O)c1c(-c2c(F)cccc2Cl)noc1C | 1.85% | -12.2% | 14.3% | 19.3% | 10.3% | 3.5%
Nc1ccc(C(=O)c2ccccc2)cc1 | 33.2% | 13.9% | 25.4% | -8.55% | -1.55% | 4.9%
C[n+]1nc2ccccc2c(=Nc2ccccc2[N+](=O)[O-])[n-]1 | 10.3% | -2.35% | 22.7% | 14.1% | 8.5% | -1.65%
O=C1C(=O)c2ccccc2C(O)=C1Cc1ccccc1 | -15.2% | 13.8% | -11.9% | 7.5% | -36.8% | 1.85%
NCCCCC(NC(=O)C(N)Cc1cnc[nH]1)C(=O)O (stereo not drawn) (H-His-Lys-OH; configuration not given here) | 4.1% | -5.75% | -4% | 13.3% | 7.55% | -12.2%
CC(=O)NC(CCCCNC(=O)N(C)N=O)C(=O)NCc1ccccc1 (centres undefined) | -41.1% | -17.6% | -12.2% | -4.3% | -26.8% | -12.8%

Structure (SMILES) | growth inhibition [1] | growth inhibition [2] | growth inhibition [3] | growth inhibition [4] | growth inhibition [5] | growth inhibition [6]
CNC1C(=O)C(C)C(O)(C(CC(C)C(O)/C=C/C=C/CNC(=O)C(C)(C)C(O)\C(C)=C/C=C\C=C\Cc2cnc(C)o2)OC)C12C(=O)OC2COC (centres undefined) (tested in a mixture with another compound) | 2.6% | -22.1% | -7.75% | 2.95% | 12.9% | 6.35%
Cc1cccc(NC(=O)Nc2cccc(C)c2)c1 | -3.75% | -2.95% | -2% | -25.9% | -22.1% | -18.2%
CC(O)C(N=Cc1ccccc1[O-])C(=O)[O-].CC(O)C(N=Cc1ccccc1[O-])C(=O)[O-].[Co+2] (centres undefined) | -7% | -2.05% | -16.6% | 4.4% | 7.65% | -25.9%
Cc1cc(=O)c2c(Br)ccc(Br)c2[nH]1 | 3.5% | -16.1% | -1.1% | 3.4% | 7.3% | -13.8%
CCN(CC)CCNC(=O)c1cn2c(ccc3sc4ccccc4c(=O)c32)n1 | 70.8% (active) | 57.5% | 48.7% | 38.3% | 26.3% | 28.8%
CNCC(O)(C(=O)O)C(=O)O | -12.6% | -45.9% | -32.9% | 6.05% | -29.1% | -7.95%
Cc1cccc(C2=N/C(=C\c3c(O)ccc4ccccc34)C2=O)c1 | 6.55% | 7.1% | 0.9% | 6.55% | 10.9% | -6.65%
CC(C)NC(=O)c1ccc(CBr)cc1 | 0.8% | 9.05% | -10.1% | 9.8% | 10.4% | 14.3%
CC1(c2cccc[n+]2Cc2ccccc2S(=O)(=O)[O-])OCCO1 | 5.5% | -3.6% | -8.95% | 0.3% | -3.95% | -21.6%
CC1CCC2N(C1)CC1C3(O)CC4(O)C(CCC5C(=O)C(O)CCC54C)C3(O)CC(O)C1(O)C2(C)O (centres undefined) | 5.5% | -26.9% | -10.8% | 10.9% | -9.1% | -7.7%
COc1ccccc1NC(=O)N1CCN(c2cccc(C)c2)CC1 | 4.5% | -2.3% | 12.6% | -15.7% | 37.4% | -8.4%
Cc1cccc(C(C)C)c1NC(=O)C(=O)CC(=O)c1sc(Nc2ccccc2Cl)nc1C | -40% | -8.5% | -0.45% | -14.6% | -30.1% | 1.15%
C=C1C(=O)OC2/C=C(\C)C(O)C/C=C(/C)C(OC(=O)/C(C)=C\C)C(O)C12 (centres undefined) | 13.9% | -17.8% | 7.2% | 5.6% | -12.8% | 11.8%
Cc1ccc2ccccc2c1[N+](=O)[O-] | 43.5% | 5% | 37.3% | 17.1% | 21.6% | 36.5%
CC(C)(C)c1cc(O)c(C(=O)O)cc1O | 39.6% | 29.6% | 44.8% | 17.6% | -3.9% | 33.9%
O=C(Cc1ccc2cc3c(cc2c1)OCO3)NCCc1ccc2c(c1)OCO2 | 30.4% | -8.4% | 25.8% | -11.2% | -1.25% | 8.8%
CC(C)(CCN(CC(=O)O)CC(=O)O)[N+](=O)[O-] | -16.1% | -3.1% | 3.65% | -69.8% | 6.05% | -21.5%
CCN(CC)Cc1ccccc1COC(=O)c1ccc(OC)cc1 | -0.1% | -3.45% | 14.8% | -15.2% | -7.25% | 11.3%
CC(C)N=C(NC#N)NS(=O)(=O)c1cnccc1Nc1ccc(Cl)cc1 | -11.1% | 18.8% | -13% | -1.9% | -18.1% | 24.8%

Source: PubChem BioAssay (NCI)
